Measured values as given in PubChem BioAssay (NCI).
This is part of a sample that, as a whole, favours compounds with a hit. Of some 79,000 tested, about 15% had one in any assay. Rule as the data show it: active = growth inhibition above about 70%; inactive = the rest.

Key:
[1] = NCI Yeast Anticancer Drug Screen. Data for the rad50 strain (AID 155);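 also: 0% = growth of vehicle-only cultures of the same strain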; conditions: S. cerevisiae rad50 strain growth inhibition; at 50.0 µM; hits give high values
How it was run: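 A DNA repair-deficient yeast mutant serves as the test organism; compound-induced growth inhibition is calculated against vehicle-treated cells.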

[2] = NCI Yeast Anticancer Drug Screen. Data for the mec2-1 strain (AID 157); conditions: S. cerevisiae mec2-1 strain, at 50.0 µM, hits give high values
How it was run: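 Yeast mec2-1 mutant treated with compound. Readout: growth inhibition vs vehicle controls.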

[3] = NCI Yeast Anticancer Drug Screen. Data for the sgs1 mgt1 strain (AID 161);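 also: 0% = growth of cultures given vehicle only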; conditions: S. cerevisiae sgs1 mgt1 strain, at 50.0 µM, hits give high values
How it was run: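 Read-out: growth inhibition vs vehicle controls. Cells: mutant yeast strain deficient in DNA damage repair.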

[4] = NCI Yeast Anticancer Drug Screen. Data for the cln2 rad14 strain (AID 165);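 also: 0% = growth equal to vehicle treated cultures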; conditions: S. cerevisiae cln2 rad14 strain, at 50.0 µM, hits give high values
How it was run: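 cln2 rad14 yeast strain; compound exposure; growth inhibition read vs vehicle controls.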

[5] = NCI Yeast Anticancer Drug Screen. Data for the bub3 strain (AID 167); conditions: S. cerevisiae bub3 mutant strain, at 50.0 µM, hits give high values
How it was run: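 Inhibition values come from growth of compound-treated mutant yeast normalised to vehicle-treated controls.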

[6] = NCI Yeast Anticancer Drug Screen. Data for the mlh1 rad18 strain (AID 175); conditions: S. cerevisiae mlh1 rad18 strain growth inhibition; at 50.0 µM; hits give high values
How it was run: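 Yeast w/ defined DNA-repair lesions; compound exposure; growth vs vehicle controls → % inhibition.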

Measured: growth inhibition

CC1=N/C(=C\c2ccc([N+](=O)[O-])cc2)C(=O)O1
inactive: [1] 19.9% | [2] 9.05% | [3] 2.45% | [4] 4.6% | [5] 13.2% | [6] 42.8%

CCOC(=O)N1CCC2C(=C(C)C(C)C3=C2C(=O)c2ccccc2C3=O)C1 (stereo unspecified)
inactive: [1] -11.5% | [2] -3.5% | [3] -8.9% | [4] 16.9% | [5] 62.4% | [6] 7.1%

COc1ccc(OC)c(N=Nc2c(C)nc(N)nc2C)c1
inactive: [1] 11.3% | [2] 4.4% | [3] 7.85% | [4] -32.6% | [5] 19.6% | [6] 10.2%

NC(Cc1c[nH]c2ccc(F)cc12)C(=O)O (stereo unspecified)
inactive: [1] -4.35% | [2] -17.5% | [3] -29.8% | [4] -37% | [5] -14.4% | [6] 4.15%

COc1ccc(C(=O)CC(=O)CCC(=O)Nc2cc(C)ccc2C)cc1
inactive: [1] -6.55% | [2] 5.2% | [3] 18.2% | [4] -7.75% | [5] 5.25% | [6] 25.1%

CSCCC(NC(=O)CCCOc1ccc(Cl)cc1C)C(=O)O (stereo unspecified)
inactive: [1] 1.8% | [2] -12% | [3] 3.85% | [4] -29.9% | [5] -0.9% | [6] -5.25%

CCN(CC)CCCNc1c2c(nc3ccc(Cl)cc13)CCCC2
inactive: [1] -20.1% | [2] -9.35% | [3] 0.6% | [4] -8.1% | [5] -11.8% | [6] 2.75%

COC(=O)/C(=C/C=C/c1ccccc1)N=[N+]=[N-]
inactive: [1] -20.5% | [2] 7.5% | [3] -12% | [4] -11.6% | [5] 3.2% | [6] -10.1%

C(=Nc1ccc2c(c1)Cc1ccccc1-2)c1ccc2c(c1)OCO2
inactive: [1] 8.75% | [2] -10.1% | [3] 9.75% | [4] -2.1% | [5] 3.05% | [6] 15.4%

CCCCCC/C=N\NC(N)=S
inactive: [1] -17.1% | [2] 14.2% | [3] 30.4% | [4] -71.1% | [5] 17.9% | [6] 28.2%

CC(C)CN(CC(C)C)C(=O)CCl
inactive: [1] -3.1% | [2] -0.3% | [3] 14.1% | [4] -15.9% | [5] 6% | [6] -1.65%

NC1=NC(=O)N(C2CC(O)C(COP(=O)(O)O)O2)C(I)C1 (stereo unspecified)
inactive: [1] 31.9% | [2] 0% | [3] 12.9% | [4] -28.6% | [5] -0.6% | [6] 13.2%

CC1CC(c2ccccc2)(c2ccccc2)CN1C (stereo unspecified)
inactive: [1] -16.1% | [2] 9.4% | [3] 6.55% | [4] -45.3% | [5] 15.2% | [6] 8.5%

CCOC(=O)C(C(=O)OCC)C(C)(C)C
inactive: [1] -96.7% | [2] -18.3% | [3] -28.2% | [4] -36.4% | [5] -3.85% | [6] -9.2%

Cc1ccc(C2=C(Cl)C(=O)C(c3ccc(C)cc3)=C(Cl)C2=O)cc1
inactive: [1] -15.8% | [2] 10.3% | [3] -13.8% | [4] -3.95% | [5] -57.5% | [6] -14.4%

ClC1=CC(Cl)=C2N=C(N3CCCC3)N=C3N=C(N4CCCC4)N=C1N32
inactive: [1] -15.2% | [2] -5.45% | [3] -19.7% | [4] -10.6% | [5] 1.6% | [6] 4.55%

Cc1ccsc1/C=N/Nc1nc2ccccc2s1
inactive: [1] 1.7% | [2] -1.5% | [3] 13.7% | [4] 9.2% | [5] -2.15% | [6] 11.3%

COc1ccc(C(=O)O)cc1
inactive: [1] 12.3% | [2] -19.8% | [3] -32.7% | [4] -41% | [5] -2.9% | [6] -4.25%

O=C(NCc1ccco1)Nc1ccc(Cl)cc1
inactive: [1] -29.5% | [2] -0.8% | [3] 0.6% | [4] -51.4% | [5] 14.5% | [6] -2.7%

O=c1c2cc(S(=O)(=O)Nc3ccccc3Cl)ccc2ncn1NS(=O)(=O)c1ccc(Br)cc1
inactive: [1] 35.2% | [2] 1.8% | [3] 31.9% | [4] -0.4% | [5] 19.5% | [6] 23.9%

CC(=O)Nc1ccc(C(=O)NN2C(=O)C(Cl)C2c2ccccc2)cc1 (stereo unspecified)
inactive: [1] -22.1% | [2] -18.4% | [3] -49.4% | [4] -10.2% | [5] -28.8% | [6] -28.6%

O=C(O)c1cccnc1C(=O)Nc1cccc2ccccc12
inactive: [1] 13.1% | [2] 13.4% | [3] 12.6% | [4] 0.9% | [5] 10.2% | [6] -16.6%

COc1cc(Cc2c(OC)c(OC)cc(C)c2C(=O)O)cc(OC)c1
inactive: [1] 18.6% | [2] -12.8% | [3] -1.75% | [4] 6.95% | [5] -13.9% | [6] -14.4%

CCOC(=O)/C(C#N)=C/c1ccccc1F
inactive: [1] 22.9% | [2] 13.5% | [3] 20.4% | [4] 1.4% | [5] 14.8% | [6] 40.8%

CC(C)(C)OC(=O)NCC(O)CNC(=O)OC(C)(C)C
inactive: [1] -1.25% | [2] -6.6% | [3] -45.8% | [4] -26% | [5] -22.9% | [6] -24.6%

NNC(=O)c1ccccc1F
inactive: [1] -19.6% | [2] -19.4% | [3] -16.3% | [4] -4.7% | [5] -10.2% | [6] -19.2%

CS(=O)(=O)Oc1c(Cl)cc(Cl)c2cccnc12
inactive: [1] 7.8% | [2] -1.1% | [3] -3.75% | [4] -13.7% | [5] 1.2% | [6] 11.2%

Nc1ccc(P(=O)(O)c2ccc(N)cc2Br)c(Br)c1
inactive: [1] 35.1% | [2] -6.1% | [3] 18.4% | [4] 1.55% | [5] -4% | [6] -6.8%

BrC1=NOC2c3cccc4cccc(c34)C12 (stereo unspecified)
inactive: [1] 2.4% | [2] 8.95% | [3] 19.6% | [4] 42% | [5] 34% | [6] 22.8%

COc1ccc2c(c1OC)OC1CNc3cc(C)c(C)cc3N=C1C2 (stereo unspecified)
inactive: [1] 6.1% | [2] 3.35% | [3] 4.05% | [4] -42.2% | [5] 12.8% | [6] 7.35%

Cc1cc2c(cc1C)[n+](=O)c(C(=O)CC(=O)C(=O)Nc1ccccc1C(C)C)c(C)n2[O-]
inactive: [1] -26.4% | [2] -4.75% | [3] -51.6% | [4] 13.1% | [5] -14.4% | [6] -33.6%

C=Cc1c(C)c2cc3[nH]c(cc4nc(cc5nc(cc1[nH]2)C(C)=C5CCC(=O)OC)C(CCC(=O)OC)=C4C)c(C)c3C=C
inactive: [1] 8.1% | [2] 6.45% | [3] 10.3% | [4] 13.1% | [5] -1.05% | [6] -5.85%

O=[N+]([O-])C[C@@]12O[C@]3(O)C4C5CC(C6C5C3C61)C42 (stereo partly specified)
inactive: [1] 6.35% | [2] 10.5% | [3] 15.3% | [4] 2.7% | [5] 1.2% | [6] 8.05%

COc1cccc2c1C(=O)c1c(O)c3c(c(O)c1C2=O)C[C@@](O)(/C(C)=N\NC(=O)CCC(N)C(=O)O)C[C@@H]3OC1CC(N)C(O)C(C)O1 (stereo partly specified) (tested in a mixture with another compound)
inactive: [1] -30.9% | [2] -57.9% | [3] 0.65% | [4] -6.05% | [5] -25.8% | [6] -46.7%

Nc1nc2c(N)cc(C(F)(F)F)cc2nc1-c1ccccc1
inactive: [1] -38.2% | [2] -17.2% | [3] -1.9% | [4] 7.95% | [5] -6.25% | [6] -12.4%

CC1CCc2nc(N)sc2C1 (stereo unspecified)
inactive: [1] 14.4% | [2] 11.9% | [3] 18.9% | [4] 8.35% | [5] 1.1% | [6] 5.9%

CCCCCC(C)(O)CC(C)(C)C (stereo unspecified)
inactive: [1] -3.15% | [2] 5.75% | [3] 0.55% | [4] -7.95% | [5] 2.2% | [6] 34.8%

Cc1c(Cl)cc([N+](=O)[O-])cc1Cl
inactive: [1] -13.2% | [2] 13.7% | [3] -11.8% | [4] 17.1% | [5] -3.45% | [6] 5.25%

COc1ccc(N2C(=O)C3c4[nH]c5cccc(C)c5c4C4CCC(C(C)(C)C)CC4C3C2=O)cc1 (stereo unspecified)
inactive: [1] 8.75% | [2] -21.1% | [3] -5.75% | [4] -10.6% | [5] 2.8% | [6] 6%

CCCCc1c2c(nc3c1CCC/C3=C\c1ccccc1)/C(=C/c1ccccc1)CCC2
inactive: [1] -5.05% | [2] 16.9% | [3] -1.3% | [4] 9.7% | [5] -0.55% | [6] 22.3%

O=P(O)(O)c1ccc(Oc2ccccc2)cc1
inactive: [1] -8.6% | [2] 1.35% | [3] -4.1% | [4] -22.2% | [5] 5.45% | [6] -2.85%
